In this assay the target is Genome polyprotein (Dengue virus type 2 (strain 16681-PDK53)) (UniProt P29991). In words: Dengue-2 NS5 methyltransferase inhibitors, primary screen, biochemical, confirmation dose response (AID 588689). Conditions: Dengue-2 NS5 methyltransferase capping enzyme assay, at 25 µM, stronger effect = higher value.
Where [1] appears, read: measured here: pilot screen replicate inhibition.

The structures appear in SMILES notation. Out of some 340,000 compounds screened, about 1,000 (0.29%) were called active. Cut-off read from the data, not from the text of the source: inconclusive = inhibition above about 29% without an active follow-up result; inactive = below that. The list is a sample of the results. Measured potencies and affinities stand elsewhere.

The inhibition is the change of the read-out against control, counted positive when it falls. Turning to `O=C1ON=C(c2ccccc2[N+](=O)[O-])/C1=C/c1cccc([N+](=O)[O-])c1O`, the inhibition is -2.21% (inactive).
On the same count and under the same terms, to `O=C1ON=C(c2ccc(Cl)c([N+](=O)[O-])c2)/C1=C/c1cccc([N+](=O)[O-])c1O` belongs -5.11% (inactive); to `Cc1ccc(/C=C2/C(=O)ON=C2c2ccccc2)o1`, 19.3% (inactive); to `COc1cc([N+](=O)[O-])ccc1-c1ccc(/C=C2\C(=O)ON=C2c2ccccc2)o1`, 30.1% (inactive).
Turning to `O=C1/C(=C\c2ccc(-c3ccccc3[N+](=O)[O-])o2)C(c2ccccc2)=NN1c1ccccc1`, the inhibition was 68.8% (inactive).
Consider `COc1ccc(-c2ccc(/C=C3\C(=O)N(c4ccccc4)N=C3c3ccccc3)o2)c([N+](=O)[O-])c1`, for which the inhibition was 6.61% (inactive).
For `COc1ccc(OCC(=O)N2CCCC2=O)c([N+](=O)[O-])c1`, the inhibition was 0.65% (inactive).
Take `CC(C)CC(NC(=O)C(NC(=O)OC(C)(C)C)C(C)C)C(=O)N1CCCC1C(N)=O` (configuration not stated): the inhibition was -8.35% (inactive).
Regarding `COc1cccc(-c2noc(CCC(=O)NCC3CCCO3)n2)c1` (configuration not stated), the inhibition was 1.45% (inactive).
With `CNC[C@@H]1OCc2cnnn2CCCC(=O)N([C@H](C)CO)C[C@H]1C`, the inhibition is 2.27% (inactive).
On the same count and under the same terms, to `O=C(CCNC(=O)c1ccc([N+](=O)[O-])cc1)Oc1ccc(F)c(F)c1` belongs -4.42% (inactive); to `CCOC(=O)Cn1cnc2sc3c(c2c1=O)CCC3`, -3.92% (inactive).
Take `Cn1ccnc1SCC(=O)Nc1cc(F)ccc1F`: the inhibition was -1.95% (inactive).
`COc1cccc2c1C(=O)C=C(C)C2=O`: the inhibition is 5.85% (inactive).
As for `COC1=CC(=O)c2ccccc2C1=O`, the inhibition was 0.72% (inactive).
As for `Cc1ccc(C)c(OCC(O)CN2CCc3ccccc3C2)c1C` (configuration not stated), the inhibition is -0.98% (inactive).
As to `CNS(=O)(=O)c1cccc(C(=O)NCC(c2ccco2)N(C)C)c1` (configuration not stated), the inhibition is -4.17% (inactive).
Consider `Cc1ccc(NC(=O)COC(=O)C2C3CC4OC(=O)C2C4C3)cc1` (configuration not stated), for which the inhibition is -4.16% (inactive).
`COc1ccc(N2CC(C(=O)OCC(=O)Nc3cccc(C)c3)CC2=O)cc1` (configuration not stated): the inhibition is -2.68% (inactive).
Take `CCC(c1ccc(O)c(O)c1)C(CC)c1ccc(O)c(O)c1` (configuration not stated): the inhibition is -0.78% (inactive).
Take `CCC(c1ccc(O)cc1)C(CC)c1ccc(O)cc1` (configuration not stated): the inhibition is -4.4% (inactive).
For `O=C(O)c1ccccc1SCc1csc(-c2ccccc2)n1`, the inhibition was -4.89% (inactive).
On the same count and under the same terms, to `O=C(Cc1ccc(Br)cc1)NCCCn1ccnc1` belongs -12.3% (inactive); to `Cc1oc2c(cc(NS(=O)(=O)c3ccc(Cl)cc3)c3ccccc32)c1C(=O)O`, 14.3% (inactive).
For `CC(=O)Nc1ccccc1NS(=O)(=O)c1cccc([N+](=O)[O-])c1`, the inhibition is -5.88% (inactive).
As to `COC(=O)CNC(c1ccccc1)c1cc(Br)ccc1NS(=O)(=O)c1ccccc1` (configuration not stated), the inhibition is -1.28% (inactive).
`O=C(c1ccccc1NS(=O)(=O)c1cccc([N+](=O)[O-])c1)N1CCCC1`: the inhibition is -1.62% (inactive).
Take `CC(=O)Nc1ccccc1NS(=O)(=O)c1ccc(Cl)cc1`: the inhibition is -10.2% (inactive).
For the molecule `CCc1ccc(S(=O)(=O)NC(CC(=O)O)c2ccccc2)cc1` (configuration not stated), the inhibition was -2.12% (inactive).
Still for that read-out and setting: to `CCc1ccc(S(=O)(=O)Nc2ccc(O)c3ccccc23)cc1` belongs 36.9% (inactive).
The same measure, in the same setting: to `Cc1ccc(S(=O)(=O)Nc2ccc(Br)cc2C(NCC(=O)O)c2ccccc2)cc1` (configuration not stated) belongs -7.12% (inactive).
Consider `COc1ccccc1OCC(=O)OCC(=O)NC1CCCCC1`, for which the inhibition was 1.94% (inactive).
For the molecule `Cc1ccc(CNC(=O)C(C)C2Sc3ccccc3NC2=O)cc1` (configuration not stated), the inhibition is 3.04% (inactive).
Consider `CC(=O)c1ccc(S(=O)(=O)N2CCN(c3nn(C)c(=O)n(C)c3=O)CC2)cc1`, for which the inhibition was -1.46% (inactive).
For `CCn1nc(C(=O)Nc2cccc(S(=O)(=O)N3CCCC3)c2)c2ccccc2c1=O`, the inhibition was -8.08% (inactive).
`Cc1nc(CC(=O)NNS(=O)(=O)c2cccc(Cl)c2Cl)cs1`: the inhibition is -1.61% (inactive).
Still for that read-out and setting: to `CN(C(=O)COC(=O)c1ccc(Cl)s1)C1(C#N)CCCCC1` belongs -4.33% (inactive); to `Cc1ccc(S(=O)(=O)N(C)CCCC(=O)N2CCOCC2)cc1`, -2.14% (inactive).
For `CCOC(=O)c1ccc(COC(=O)c2ccc3c(c2)-c2ccccc2C3=O)cc1`, the inhibition was 13.5% (inactive).
For the molecule `O=C(OCc1ccc(F)cc1)c1ccc2c(c1)-c1ccccc1C2=O`, the inhibition is 6.7% (inactive).
For the molecule `O=C(CCS(=O)(=O)c1ccc(Br)cc1)Nc1ccc(Br)cc1F`, the inhibition is -13.3% (inactive).
Same read-out and setting: to `Cc1cc(C)n2nc(SCC(=O)N(C)c3c(N)n(Cc4ccccc4)c(=O)[nH]c3=O)nc2n1` belongs -7.52% (inactive).
For `CCOC(=O)N/N=C/c1cc(C)n(-c2cccc3ccccc23)c1C`, the inhibition is 1.3% (inactive).
On the same count and under the same terms, to `Cc1cc(C)n(CC(=O)NC2CCCCC2C)c(=O)c1C#N` (configuration not stated) belongs -0.74% (inactive); to `O=C1C=C(N2CCOCC2)c2ccccc2C1=O`, 9.17% (inactive).
Same read-out and setting: to `NC1=CC(=O)C(=O)c2ccccc21` belongs 27.9% (inactive).
`COc1ccc(C(C)=O)cc1CSc1nc2cc(C(=O)O)ccc2c(=O)n1Cc1ccccc1`: the inhibition is 4.46% (inactive).
Take `O=C(CSc1nncs1)NCCNC(=O)CSc1nncs1`: the inhibition is -2.96% (inactive).
As to `Cc1[nH]n(-c2ccccc2)c(=O)c1Sc1ccc(Cl)cc1`, the inhibition is 13.9% (inactive).
The same measure, in the same setting: to `Cc1[nH]n(C(C)(C)C)c(=O)c1Sc1ccccc1` belongs -11.6% (inactive).
For the molecule `CC(C)(C)c1ccc(-c2nc(C=O)c3ccccn23)cc1`, the inhibition was 0% (inactive).
Still for that read-out and setting: to `N#C/C(=C\c1ccccc1)C(=O)NNS(=O)(=O)c1ccc(Br)cc1` belongs 13.6% (inactive).
As to `N#C/C(=C/c1cccc([N+](=O)[O-])c1)C(=O)Nc1ccccc1O`, the inhibition was 5.78% (inactive).
As for `COC(CNC(=O)c1coc2nc3ccccc3nc12)OC`, the inhibition is -7.62% (inactive).
As for `COC(CNC(=O)c1cccnc1)OC`, the inhibition was -7.01% (inactive).
With `O=[N+]([O-])c1ccc(CN2CCC(Cc3ccccc3)CC2)cc1`, the inhibition was -6.79% (inactive).
As for `CCN1CCN(CCCNC(=O)CNC(=O)c2nn(-c3ccc(OC)cc3)c(=O)c3ccccc23)CC1`, the inhibition is 0.79% (inactive).
Regarding `CCCCCc1nnc(N)s1`, the inhibition is 0% (inactive).
For `CN1CCN(NC(=O)CSc2ccc(Cl)cc2Cl)CC1`, the inhibition is -10.7% (inactive).
Regarding `CCOC(=O)c1c2c(n(Cc3ccccc3)c1C)C(=O)C(=O)c1ccccc1-2`, the inhibition is 25.5% (inactive).
Take `CCOC(=O)c1c(C)nc2c(c1-c1cc(OC)ccc1OC)C(=O)c1ccccc1-2`: the inhibition was 0% (inactive). In addition, the inhibition under setting [1] came to 3.65%.
On the same counts, the results for `Cc1ccc(NC2=CC(=O)C(=O)c3ccccc32)cc1` are 54.8% (inactive) and 5.15%.
For the molecule `O=C1C=C(Nc2ccc(F)cc2)c2ccccc2C1=O`, the inhibition is 0.37% (inactive).
With `CC(C)(C)c1ccc(C2(C)NC(=O)N(CC(=O)c3ccc[nH]3)C2=O)cc1` (configuration not stated), the inhibition was -2.04% (inactive).
On to `CC(OC(=O)c1cccc(-n2cnnn2)c1)c1nc2ccccc2c(=O)[nH]1` (configuration not stated), for which the inhibition was -3.65% (inactive).
Same read-out and setting: to `CC(=O)OCC1=C(C(=O)O)N2C(=O)C(NC(=O)CCn3nc(C)c(Cl)c3C)C2SC1` (configuration not stated) belongs 0.78% (inactive); to `CC(=O)OCC1=C(C(=O)O)N2C(=O)[C@@H](NC(=O)Cc3ccccc3)[C@H]2SC1`, -1.45% (inactive); to `O=C(O)c1cccc(NC(=O)c2ccc3c(c2)C(=O)N(Cc2ccco2)C3=O)c1`, -0.72% (inactive).
As to `O=C1NC(=O)/C(=C/c2ccccc2OCc2ccccc2)S1`, the inhibition was 11.6% (inactive).
Turning to `CN1C(=O)/C(=C\c2ccccc2OCc2ccccc2)SC1=S`, the inhibition was -2.61% (inactive).
Still for that read-out and setting: to `O=C1NC(=O)/C(=C\c2ccccc2OCc2ccccc2)S1` belongs -0.78% (inactive); to `O=C(O)CCCCN1C(=O)/C(=C\c2ccc(OCc3ccccc3)c(OCc3ccccc3)c2)SC1=S`, 6.5% (inactive).
Same read-out and setting: to `Cc1nn(-c2ccccc2)c(Cl)c1/C=C1\SC(=S)N(C)C1=O` belongs 4.37% (inactive); to `O=C(O)COc1ccccc1/C=C1\SC(=O)N(Cc2ccc(F)cc2)C1=O`, 8.1% (inactive); to `Cc1nn(-c2ccccc2)c(Cl)c1/C=C1\C(=O)N(C)C(=S)N1C`, -12.7% (inactive).
With `O=C(O)CCCN1C(=O)/C(=C\c2ccco2)SC1=S`, the inhibition was 47.7% (inactive).
For `CC(Oc1ccccc1)C(=O)N=C1SC2CS(=O)(=O)CC2N1Cc1ccccc1` (configuration not stated), the inhibition is 0% (inactive).
On the same count and under the same terms, to `Cc1nc(-c2ccccc2)sc1C(=O)Nc1ccccc1F` belongs 0% (inactive); to `CCOC(=O)N1CCN(C(=O)c2cn(CC)c3ccc(S(=O)(=O)N(C)C4CCCCC4)cc3c2=O)CC1`, 2.95% (inactive).
Consider `O=C(NO)C1CC2C=CC1C2` (configuration not stated), for which the inhibition was -6.15% (inactive).
As to `CCn1ccc2c(OCC(=O)NCCc3ccc(OC)c(OC)c3)cccc2c1=O`, the inhibition is -3.6% (inactive).
Regarding `CC(=C\c1ccccc1)/C=C1/SC(=S)N(CCC(=O)O)C1=O`, the inhibition is 11.1% (inactive).
On the same count and under the same terms, to `CCOc1ccccc1C=C1SC(=S)N(CC)C1=O` belongs 6.98% (inactive).
For the molecule `CC(=C\c1ccccc1)/C=C1/SC(=S)N(CCCC(=O)O)C1=O`, the inhibition is 19% (inactive).
Same read-out and setting: to `CN1C(=O)S/C(=C/c2ccccc2OCc2ccc(C(=O)O)cc2)C1=O` belongs 5.16% (inactive).
Turning to `O=C(Nc1cccc(C(=O)O)c1)/C(=C\c1ccccc1)NC(=O)c1ccccc1Cl`, the inhibition is -2.05% (inactive).
On to `O=C1CCc2cc(S(=O)(=O)NCCc3ccc(Cl)cc3)cc3c2N1CC3`, for which the inhibition is 3.62% (inactive).
For the molecule `O=S(=O)(c1cccc2cccc(Cl)c12)N1CCCC1`, the inhibition is -4.68% (inactive).
For `O=C(CCC1CCCN(C(=O)CCC(F)(F)F)C1)NCc1ccc(F)c(F)c1` (configuration not stated), the inhibition was -0.74% (inactive).
With `O=C(COC(=O)c1ccco1)NCc1ccccc1Cl`, the inhibition was 3.03% (inactive).
`Nc1ccc(S(=O)(=O)c2ccc(N)cc2)cc1`: the inhibition is 1.49% (inactive).
In the case of `Nc1ccc(S(=O)(=O)c2cccc(N)c2)cc1`, the inhibition was -5.56% (inactive).
Same read-out and setting: to `COCCn1c(C)cc(C(=O)CSc2n[nH]c(N)n2)c1C` belongs -0.41% (inactive).
In the case of `O=c1c2c([N+](=O)[O-])cc([N+](=O)[O-])cc2sn1Cc1ccccc1`, the inhibition is 18.3% (inactive).
For `O=C1c2c([N+](=O)[O-])cc([N+](=O)[O-])cc2S(=O)N1Cc1ccccc1` (configuration not stated), the inhibition is 10.1% (inactive).

The values above are taken from PubChem BioAssay AID588689 (Southern Research Specialized Biocontainment Screening …, 2011).
